TSHR ag: qHTS Assay for Agonists of the Thyroid Stimulating Hormone Receptor; Potency, µM (titrated, usually from 57.1 µM), actives largely listed as activators; 0.48% of 73,000 active; HEK293-CNG-TSHR cells (CNG channel as cAMP sensor), membrane potential dye, cAMP; active = well fitted activation curve with a large enough effect in the main read-out, with a control signal flat, not every such curve was filed as active; inconclusive = small, poorly fitted or top-dose-only effect, or a change in a side signal; inactive = no such curve, though single readings can be large or run the other way; reference of the percent scale not stated here;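 note: the control signal comes from parental cells without the receptor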
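cAMP rise detected as CNG-channel membrane depolarization by fluorescent dye (emission 590 nm), 30 min after compound, following 60 min dye loading containing 100 uM RO 20-1724 at room temperature. Cells: TSHR/CNG HEK 293, with parental CNG HEK 293 as control.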
Luciferase inh: qHTS Assay for Inhibitors of Firefly Luciferase | purified firefly luciferase, luminescence, 8 min | Potency, µM (titrated, usually from 57.1 µM), actives largely listed as inhibitors | 2.2% of 72,000 active | AID 411, 2009; note: nearly all actives have a fitted effect of over 40% in size
Target sequence (P08659 whole entry, looked up): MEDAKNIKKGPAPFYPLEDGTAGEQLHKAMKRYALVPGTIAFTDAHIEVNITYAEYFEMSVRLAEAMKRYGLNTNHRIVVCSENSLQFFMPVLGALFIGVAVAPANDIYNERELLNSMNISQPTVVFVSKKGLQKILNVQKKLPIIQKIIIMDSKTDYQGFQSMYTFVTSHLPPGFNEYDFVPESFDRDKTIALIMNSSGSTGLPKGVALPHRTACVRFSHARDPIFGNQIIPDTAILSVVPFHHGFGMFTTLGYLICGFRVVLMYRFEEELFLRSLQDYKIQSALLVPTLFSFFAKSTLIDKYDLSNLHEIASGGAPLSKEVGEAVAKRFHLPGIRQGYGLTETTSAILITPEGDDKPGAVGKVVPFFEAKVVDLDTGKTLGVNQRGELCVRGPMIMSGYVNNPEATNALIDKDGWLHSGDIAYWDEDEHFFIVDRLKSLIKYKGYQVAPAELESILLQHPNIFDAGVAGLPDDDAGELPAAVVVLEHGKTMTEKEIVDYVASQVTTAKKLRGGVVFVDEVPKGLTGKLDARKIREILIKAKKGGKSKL
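Compounds were tested as concentration series (qHTS) against purified P. pyralis luciferase with luciferin and 10 uM ATP in 50 mM imidazole pH 7.2, 50 mM KCl, 7 mM MgCl2, 0.01% Tween 20, 0.05% BSA. Luminescence was read after 8 min at ambient temperature.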
Bst PK mod: Pyruvate Kinase; purified pyruvate kinase, luminescence ATP production; ribose 5-phosphate activator present at AC10; Potency, µM; 1.2% of 51,000 active; in the data active = potency below about 11 µM; inconclusive = mostly about 12 µM to 25 µM;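 the screen sought inhibitors and activators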
HEK293 cAMP cs: qHTS Assay for Agonists of the Thyroid Stimulating Hormone Receptor: Activators of Intracellular cAMP Concentrations in Parental HEK 293; 2.5% of 73,000 active; parental HEK293 CNG cAMP sensor, membrane potential fluorescence; Potency, µM (series often up to 57.1 µM), usual class: activators; AID 938, 2007; note: nearly all actives have a fitted effect of over 55% in size
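Counterscreen for endogenous-receptor signalling: CNG-channel HEK 293 cells report cAMP rise by membrane depolarization. After 60 min dye equilibration with 100 uM RO 20-1724, compounds incubated 30 min before bottom-read fluorescence at 590 nm.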
Hits are given with their value; ! = not active in a repeat; [ ] = dose if it differs, or a comment. Sampled rows, rich in hits. Any-hit rate of the full collection: about 5.2%. Unless noted, calls come from the whole dose curve; as a rule, active = well fitted curve in the direction sought with a large enough effect; inconclusive = small, poorly fitted or top-dose-only effect, or another doubt; inactive = no such curve, though single readings can be large; an effect the other way counts as inactive or inconclusive.

For O=C(Nc1cccnc1)c1ccccc1Oc1ccccc1 the results were TSHR ag inactive, Luciferase inh inactive, Bst PK mod inactive and HEK293 cAMP cs inactive.
Screening COC(=O)c1cc2occc2n1CC(=O)Nc1cc(OC)cc(OC)c1 returned TSHR ag inactive[11.4 µM], Luciferase inh inactive, Bst PK mod inactive and HEK293 cAMP cs inactive.
`Cc1ccc(NCc2nc3ccccc3n2C)cc1` gave TSHR ag inactive, Luciferase inh 12.6µM, Bst PK mod inconclusive and HEK293 cAMP cs inactive.
Screening Cc1ccc2nc3c(cc2c1)c(NC(=O)c1cccnc1)nn3C returned TSHR ag inactive, Luciferase inh 12.6µM, Bst PK mod inactive and HEK293 cAMP cs inactive.
Screening CCCCN(C(=O)NC(=O)Nc1nc2ccc(OC)cc2s1)S(C)(=O)=O returned TSHR ag inactive[11.4 µM], Luciferase inh 20µM, Bst PK mod inactive and HEK293 cAMP cs inactive.
O=C(c1cc(C(F)(F)F)cc(C(F)(F)F)c1)N1CCC2(CC1)CCN(c1ccccn1)CC2 was read as TSHR ag inconclusive, Luciferase inh inactive[11.4 µM] and HEK293 cAMP cs 16µM.
`CCN(CC)c1ccc(-c2nn3c(-c4n[nH]c5c4CCC5)nnc3s2)cc1` gave TSHR ag inconclusive, Luciferase inh inactive, Bst PK mod inactive and HEK293 cAMP cs 32µM.
CCOC(=O)c1c(C)nc(-c2ccccc2)nc1NC(C)=O was read as Luciferase inh inactive and HEK293 cAMP cs inactive.
Screening CCc1nnc(NC(=O)CN2CCN(c3ccccc3OC)CC2)s1 returned TSHR ag inactive, Luciferase inh inactive, Bst PK mod inactive and HEK293 cAMP cs inactive.
CC(C)NC(=O)CN(CCc1ccccc1)S(C)(=O)=O was read as TSHR ag inconclusive, Luciferase inh inactive, Bst PK mod inactive and HEK293 cAMP cs inactive.
Screening CCOC(=O)c1c(C)c(C(=O)Nc2cc(F)ccc2F)c(C)n1C returned TSHR ag inconclusive, Luciferase inh inactive, Bst PK mod inactive and HEK293 cAMP cs 7.9µM.
`O=C(Nc1nccs1)c1ccc(COc2ccc(F)cc2)o1` gave TSHR ag inactive, Luciferase inh inactive, Bst PK mod inactive and HEK293 cAMP cs inactive.
`C[C@]12CC[C@H]3c4ccc(OC[C@H]5CO5)cc4CC[C@H]3[C@H]1CC[C@@H]2O` gave TSHR ag inactive[11.4 µM], Luciferase inh inactive[11.4 µM] and HEK293 cAMP cs inactive[11.4 µM].
`CC(C)Cn1c(SCC(=O)NC(=O)NC2CCCC2)nc2ccccc21` gave TSHR ag inconclusive, Luciferase inh inactive, Bst PK mod inactive and HEK293 cAMP cs 31.6µM.
`Cc1ccc(C(C)C)n1C(=O)OC(C)(C)C` gave TSHR ag inactive[11.4 µM], Luciferase inh inactive[11.4 µM] and HEK293 cAMP cs inactive[11.4 µM].
Screening COc1ccc(NC(=O)C(C)NS(=O)(=O)c2ccc(NC(C)=O)cc2)cc1Cl (stereo unspecified) returned TSHR ag inactive, Luciferase inh inactive, Bst PK mod inactive and HEK293 cAMP cs inactive.
`Cc1ccc(-c2nnc(-c3ccccc3)o2)cc1Br` gave Luciferase inh inactive and Bst PK mod inactive.
Screening O=S1(=O)C=C(Sc2nc3ccccc3s2)c2ccccc21 returned TSHR ag inactive, Luciferase inh 12.6µM, Bst PK mod inactive and HEK293 cAMP cs inactive.
`COc1ccc2c(C)cc(SCC#N)nc2c1` gave TSHR ag inconclusive, Luciferase inh inactive, Bst PK mod inactive and HEK293 cAMP cs 32µM.
COC(=O)c1sccc1NC(=O)c1cc2c(s1)CCCC2 was read as TSHR ag inconclusive, Luciferase inh 20µM and HEK293 cAMP cs inconclusive.
Screening c1ccc(Nc2nc(-c3cccs3)cs2)nc1 returned TSHR ag inactive, Luciferase inh 5µM, Bst PK mod 3.6 and HEK293 cAMP cs inactive.
COc1ccccc1N1CCN(C(c2cccs2)c2nnnn2C2CCCC2)CC1 (stereo unspecified) was read as TSHR ag inconclusive, Luciferase inh inactive, Bst PK mod inactive and HEK293 cAMP cs 13µM.
Cc1ccc(S(=O)(=O)N2C(=O)CCC2C(=O)Nc2ccc3c(c2)OCCO3)cc1 (stereo unspecified) was read as TSHR ag inactive, Luciferase inh inactive, Bst PK mod 2.3 and HEK293 cAMP cs inactive.
Screening O=C(Nc1ccc2c(c1)OCCO2)c1ccc(Cl)c(S(=O)(=O)N2CCOCC2)c1 returned TSHR ag inconclusive, Luciferase inh inactive, Bst PK mod inactive and HEK293 cAMP cs inconclusive.
For CN(C)c1oc(-c2ccccc2F)nc1C#N the results were TSHR ag inactive, Luciferase inh inactive and HEK293 cAMP cs inactive.
`O=C1C2ON(c3ccccc3)C(c3ccccn3)C2C(=O)N1c1ccc(Br)cc1` (stereo unspecified) gave TSHR ag inconclusive, Luciferase inh inactive and HEK293 cAMP cs inconclusive.
CCSc1ccccc1C(=O)Nc1cccnc1 was read as TSHR ag inactive, Luciferase inh inactive, Bst PK mod inactive and HEK293 cAMP cs inactive.
`Cc1ccc(-n2ncc(C#N)c2/N=C/N2CCN(C)CC2)cc1` gave TSHR ag inactive, Luciferase inh inactive, Bst PK mod inactive and HEK293 cAMP cs inactive.
For Cc1cc(C)nc(NC(=NCCc2c[nH]c3ccccc23)NC(=O)c2ccco2)n1 the results were TSHR ag 5µM, Luciferase inh inactive, Bst PK mod inactive and HEK293 cAMP cs inactive.
O=C(OCc1nc2ccccc2s1)c1ccc(Br)s1 was read as TSHR ag inconclusive, Luciferase inh inactive, Bst PK mod inactive and HEK293 cAMP cs inconclusive.
Cc1ccc2c(c1)[C@H]1OCC[C@H]1[C@@H](c1ccncc1)N2 was read as TSHR ag inactive, Luciferase inh inactive and HEK293 cAMP cs inactive.
`O=C(Cc1ccccc1)Nc1ccc(NC(=O)c2ccco2)nc1` gave TSHR ag inactive, Luciferase inh inactive, Bst PK mod inactive and HEK293 cAMP cs inactive.
`COc1ccc(-n2c(=O)c(C)nc3cncnc32)cc1` gave TSHR ag inconclusive, Luciferase inh inactive[11.4 µM] and HEK293 cAMP cs inconclusive.
Screening COc1cc(S(=O)(=O)N(Cc2ccc(C)cc2)C2CCCCC2)ccc1-n1cnnn1 returned TSHR ag inactive, Luciferase inh inactive, Bst PK mod inactive and HEK293 cAMP cs inactive.
Screening Cc1ccc(CNS(=O)(=O)c2ccc3oc(C(=O)O)c(C)c3c2)cc1 returned TSHR ag inactive, Luciferase inh inactive, Bst PK mod inactive and HEK293 cAMP cs inactive.
`Cc1nc2sccn2c1-c1nc(-c2cc3ccccc3o2)cs1` gave TSHR ag inconclusive, Luciferase inh inactive, Bst PK mod inconclusive and HEK293 cAMP cs inconclusive.
`CCOc1ncccc1C(=O)OCC(=O)c1cc(C)n(Cc2ccco2)c1C` gave TSHR ag inconclusive, Luciferase inh 13µM, Bst PK mod inconclusive and HEK293 cAMP cs inconclusive.
COc1ccccc1CC(=O)NCCc1ccc(S(N)(=O)=O)cc1 was read as TSHR ag inactive, Luciferase inh inactive, Bst PK mod inactive and HEK293 cAMP cs inactive.
Screening c1cncc(-c2nc(-c3ccc4c(c3)OCO4)cs2)c1 returned TSHR ag inactive, Luciferase inh 13µM, Bst PK mod inconclusive and HEK293 cAMP cs inactive.
COc1ccc(OC(=O)c2ccncc2)cc1 was read as TSHR ag inactive[11.4 µM], Luciferase inh inactive, Bst PK mod inactive and HEK293 cAMP cs inactive.
`O=C1Nc2cc3c(cc2Sc2ccccc21)OCCO3` gave TSHR ag inconclusive, Luciferase inh inactive, Bst PK mod inactive and HEK293 cAMP cs inconclusive.
For O=C(Nc1cccc(Cn2cccn2)c1)c1cc2c(s1)CCCC2 the results were Luciferase inh 13µM, Bst PK mod inactive and HEK293 cAMP cs inactive.
